Test results taken from PubChem BioAssay (NCI).
Several values for one entry are separate records, joined by “and”; a condition that tells them apart may be missing. Equal entries are not always repeated. This is part of a sample that, as a whole, favours compounds with a hit. Of some 79,000 tested, about 15% had one in any assay. A structure can be active in one record and inactive in another. Activity calls are given as the source filed them. No stated cut-off is given here; in the data, active means growth inhibition above about 70%; inactive means the rest.

What was measured:
[1] = NCI Yeast Anticancer Drug Screen. Data for the rad50 strain (AID 155);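 further: 0% = growth of vehicle-only cultures of the same strain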; conditions: S. cerevisiae rad50 strain growth inhibition, stronger effect = higher value
Method in brief: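 Relative growth inhibition (compound vs vehicle) was measured in yeast with a defined repair-gene alteration.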

[2] = NCI Yeast Anticancer Drug Screen. Data for the mec2-1 strain (AID 157); conditions: S. cerevisiae mec2-1 strain, stronger effect = higher value
Method in brief: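 Strain: mec2-1 (DNA repair/cell cycle alteration). Compound exposure, then growth measured; inhibition expressed relative to vehicle.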

[3] = NCI Yeast Anticancer Drug Screen. Data for the sgs1 mgt1 strain (AID 161);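 further: 0% = growth of cultures given vehicle only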; conditions: S. cerevisiae sgs1 mgt1 strain, stronger effect = higher value
Method in brief: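 Test agents were incubated with a DNA-repair-mutant yeast strain. Growth was then read and compared against vehicle-treated controls.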

[4] = NCI Yeast Anticancer Drug Screen. Data for the cln2 rad14 strain (AID 165);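 further: 0% = growth equal to vehicle treated cultures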; conditions: S. cerevisiae cln2 rad14 strain, stronger effect = higher value
Method in brief: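 Compounds are applied to the cln2 rad14 yeast strain, and growth is then compared with that of vehicle-treated cultures to give inhibition.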

[5] = NCI Yeast Anticancer Drug Screen. Data for the bub3 strain (AID 167); conditions: S. cerevisiae bub3 mutant strain, stronger effect = higher value
Method in brief: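 Screening used yeast with an engineered genetic alteration affecting cell cycle control. Compound-exposed cultures were compared with vehicle cultures, and reduced growth was taken as inhibition.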

[6] = NCI Yeast Anticancer Drug Screen. Data for the mlh1 rad18 strain (AID 175); conditions: S. cerevisiae mlh1 rad18 strain growth inhibition, stronger effect = higher value
Method in brief: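 Read-out is yeast growth inhibition, calculated against vehicle-only controls. The compound was applied to a strain engineered with DNA damage repair alterations.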

[7] = NCI Yeast Anticancer Drug Screen. Data for the rad50EPP+ strain (AID 151);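 further: 0% = growth of vehicle-treated control cultures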; conditions: S. cerevisiae rad50 mutant strain, stronger effect = higher value
Method in brief: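 Compounds were applied to the rad50EPP+ yeast strain, which bears a defined DNA repair alteration, and growth inhibition was determined relative to vehicle-treated cultures.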

[8] = NCI Yeast Anticancer Drug Screen. Data for the mgt1 strain (AID 153); conditions: S. cerevisiae mgt1 mutant growth inhibition, stronger effect = higher value
Method in brief: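 Strain: mgt1 yeast, one of a set carrying defined DNA damage repair or cell cycle control alterations. Compound-treated growth compared with vehicle.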

[9] = NCI Yeast Anticancer Drug Screen. Data for the CLN2oe strain (AID 163);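 further: 0% = growth of vehicle-only control cultures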; conditions: S. cerevisiae CLN2oe strain, stronger effect = higher value
Method in brief: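 Growth of a genetically modified yeast strain is measured after compound exposure and compared with cultures given vehicle alone.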

[10] = NCI Yeast Anticancer Drug Screen. Data for the wt2 strain (AID 169);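 further: 0% = growth of vehicle-treated yeast cultures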; conditions: S. cerevisiae wt2 strain growth inhibition, stronger effect = higher value
Method in brief: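 This strain belongs to a panel of yeast strains with defined genetic alterations in DNA damage repair or cell cycle control. Compounds are applied, and growth inhibition is measured against vehicle-treated cultures.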

[11] = NCI Yeast Anticancer Drug Screen. Data for the sgs1 strain (AID 173);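 further: 0% = growth of vehicle-only control cultures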; conditions: S. cerevisiae sgs1 mutant, stronger effect = higher value
Method in brief: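 Growth of a yeast strain bearing a defined genetic alteration is measured after compound treatment. Inhibition is expressed relative to vehicle-only controls.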

[12] = NCI Yeast Anticancer Drug Screen. Data for the rad18 strain (AID 177); conditions: S. cerevisiae rad18 mutant growth inhibition, stronger effect = higher value
Method in brief: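 Growth of the mutant yeast strain after compound exposure, normalised to vehicle-only cultures.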

[13] = at 5.0 µM (retest, dose inferred, filed as 0.5)
[14] = at 50.0 µM (retest, dose inferred, filed as 5.0)

With OCC(O)C(O)C(O)C(O)c1nc2ccccc2[nH]1 (stereo unspecified) the growth inhibition [1, 13] was -2% (inactive) and -4% (inactive), the growth inhibition [1, 14] was -1% (inactive) and -19% (inactive) and the growth inhibition ([1]; at 50.0 µM) was 4% (inactive) [middle of 5 runs]. The growth inhibition [2, 13] was -17% (inactive) and -20% (inactive), the growth inhibition [2, 14] was -30% (inactive) and the growth inhibition ([2]; at 50.0 µM) was 0.75% (inactive) [middle of 5 runs]. The growth inhibition [3, 13] was 3% (inactive) and -6% (inactive), the growth inhibition [3, 14] was 1% (inactive) and -14% (inactive) and the growth inhibition ([3]; at 50.0 µM) was 2% (inactive) [middle of 5 runs]. The growth inhibition [4, 13] was 0% (inactive) and 2% (inactive), the growth inhibition [4, 14] was -1% (inactive) and 14% (inactive) and the growth inhibition [5, 13] was 6% (inactive) and -5% (inactive). The growth inhibition [5, 14] was 12% (inactive) and -1% (inactive), the growth inhibition [6, 13] was -1% (inactive) and -11% (inactive) and the growth inhibition [6, 14] was 5% (inactive) and 1% (inactive).

With Oc1ccc(Br)cc1C=Nc1cccc(C(F)(F)F)c1 the growth inhibition ([7]; at 1.2 µM) was 0% (inactive), the growth inhibition ([7]; at 3.7 µM) was 4% (inactive) and the growth inhibition ([7]; at 11.0 µM) was 10% (inactive). For the same compound, the growth inhibition ([7]; at 33.0 µM) was 30% (inactive), the growth inhibition ([7]; at 100.0 µM) was 64% (inactive) and the growth inhibition ([8]; at 1.2 µM) was -2% (inactive). The growth inhibition ([8]; at 3.7 µM) was 21% (inactive), the growth inhibition ([8]; at 11.0 µM) was 75% (active) and the growth inhibition ([8]; at 33.0 µM) was 96% (active). The growth inhibition ([8]; at 100.0 µM) was 97% (active), the growth inhibition ([1]; at 1.2 µM) was -28% (inactive) and the growth inhibition ([1]; at 3.7 µM) was -20% (inactive). For the same compound, the growth inhibition [1, 13] was 16% (inactive), the growth inhibition ([1]; at 11.0 µM) was 32% (inactive) and the growth inhibition ([1]; at 33.0 µM) was 91% (active). For the same compound, the growth inhibition [1, 14] was 92% (active), the growth inhibition ([1]; at 50.0 µM) was 70.5% (active) and the growth inhibition ([1]; at 100.0 µM) was 97% (active). The growth inhibition ([2]; at 1.2 µM) was 3% (inactive), the growth inhibition ([2]; at 3.7 µM) was -7% (inactive) and the growth inhibition [2, 13] was -17% (inactive). The growth inhibition ([2]; at 11.0 µM) was 59% (inactive), the growth inhibition ([2]; at 33.0 µM) was 97% (active) and the growth inhibition [2, 14] was 97% (active). For the same compound, the growth inhibition ([2]; at 50.0 µM) was 85.5% (active), the growth inhibition ([2]; at 100.0 µM) was 97% (active) and the growth inhibition [3, 13] was 1% (inactive). For the same compound, the growth inhibition [3, 14] was 63% (inactive), the growth inhibition ([3]; at 50.0 µM) was 81.7% (active) and the growth inhibition ([9]; at 1.2 µM) was -4% (inactive). For the same compound, the growth inhibition ([9]; at 3.7 µM) was -1% (inactive), the growth inhibition ([9]; at 11.0 µM) was -1% (inactive) and the growth inhibition ([9]; at 33.0 µM) was 1% (inactive). For the same compound, the growth inhibition ([9]; at 100.0 µM) was 25% (inactive), the growth inhibition [4, 13] was 28% (inactive) and the growth inhibition [4, 14] was 86% (active). The growth inhibition ([4]; at 50.0 µM) was 61% (inactive), the growth inhibition ([5]; at 1.2 µM) was -6% (inactive) and the growth inhibition ([5]; at 3.7 µM) was -1% (inactive). The growth inhibition [5, 13] was 42% (inactive), the growth inhibition ([5]; at 11.0 µM) was -5% (inactive) and the growth inhibition ([5]; at 33.0 µM) was 0% (inactive). The growth inhibition [5, 14] was 94% (active), the growth inhibition ([5]; at 50.0 µM) was 88.2% (active) and the growth inhibition ([5]; at 100.0 µM) was 28% (inactive). The growth inhibition ([10]; at 1.2 µM) was -1% (inactive), the growth inhibition ([10]; at 3.7 µM) was -1% (inactive) and the growth inhibition ([10]; at 11.0 µM) was 0% (inactive). The growth inhibition ([10]; at 33.0 µM) was 10% (inactive), the growth inhibition ([10]; at 100.0 µM) was 65% (inactive) and the growth inhibition ([11]; at 1.2 µM) was 14% (inactive). The growth inhibition ([11]; at 3.7 µM) was 10% (inactive), the growth inhibition ([11]; at 11.0 µM) was 65% (inactive) and the growth inhibition ([11]; at 33.0 µM) was 94% (active). The growth inhibition ([11]; at 100.0 µM) was 97% (active), the growth inhibition ([12]; at 1.2 µM) was -15% (inactive) and the growth inhibition ([12]; at 3.7 µM) was -12% (inactive). The growth inhibition ([12]; at 11.0 µM) was 16% (inactive), the growth inhibition ([12]; at 33.0 µM) was 83% (active) and the growth inhibition ([12]; at 100.0 µM) was 97% (active).

With Cc1cc(SC#N)ccc1O the growth inhibition [1, 13] was 13% (inactive) and 4% (inactive) and -2% (inactive), the growth inhibition [1, 14] was 91% (active) and the growth inhibition ([1]; at 50.0 µM) was 92.6% (active) and 86.2% (active) and 91.6% (active). For the same compound, the growth inhibition [2, 13] was -1% (inactive) and -7% (inactive) and -6% (inactive), the growth inhibition [2, 14] was 83% (active) and 90% (active) and 62% (inactive) and the growth inhibition ([2]; at 50.0 µM) was 90% (active) and 87.1% (active). The growth inhibition [3, 13] was -2% (inactive) and 6% (inactive), the growth inhibition [3, 14] was 92% (active) and 77% (active) and 63% (inactive) and the growth inhibition ([3]; at 50.0 µM) was 95.2% (active) and 85.7% (active) and 75% (active). For the same compound, the growth inhibition [4, 13] was -1% (inactive) and 26% (inactive) and -3% (inactive), the growth inhibition [4, 14] was 64% (inactive) and 91% (active) and 71% (active) and the growth inhibition ([4]; at 50.0 µM) was 32.8% (inactive) and 83.2% (active) and 70% (inactive). The growth inhibition [5, 13] was 15% (inactive) and 2% (inactive) and 13% (inactive), the growth inhibition [5, 14] was 94% (active) and 80% (active) and the growth inhibition ([5]; at 50.0 µM) was 91.3% (active) and 88.4% (active) and 95% (active). For the same compound, the growth inhibition [6, 13] was 9% (inactive) and -4% (inactive) and 1% (inactive), the growth inhibition [6, 14] was 95% (active) and 87% (active) and the growth inhibition ([6]; at 50.0 µM) was 96.4% (active) and 86.3% (active) and 95.6% (active).

In the case of Nc1ccccc1SSc1ccccc1N, the growth inhibition [1, 13] is reported as 27% (inactive) and 9% (inactive) and 56% (inactive), the growth inhibition [1, 14] is reported as 99% (active) and -9% (inactive) and the growth inhibition ([1]; at 50.0 µM) is reported as 99.4% (active) and 99% (active) and 99.3% (active). The growth inhibition [2, 13] was 80% (active) and 18% (inactive) and 29% (inactive), the growth inhibition [2, 14] was 99% (active) and 0% (inactive) and the growth inhibition ([2]; at 50.0 µM) was 99.5% (active) and 99.1% (active). The growth inhibition [3, 13] was 67% (inactive) and 13% (inactive) and 41% (inactive), the growth inhibition [3, 14] was 99% (active) and 12% (inactive) and the growth inhibition ([3]; at 50.0 µM) was 99.3% (active). For the same compound, the growth inhibition [4, 13] was 17% (inactive) and 4% (inactive) and 13% (inactive), the growth inhibition [4, 14] was 99% (active) and 5% (inactive) and the growth inhibition ([4]; at 50.0 µM) was 99.2% (active) and 98.8% (active). The growth inhibition [5, 13] was 87% (active) and 13% (inactive) and 89% (active), the growth inhibition [5, 14] was 99% (active) and 28% (inactive) and the growth inhibition ([5]; at 50.0 µM) was 98.3% (active) and 99.1% (active). For the same compound, the growth inhibition [6, 13] was 80% (active) and 17% (inactive) and 46% (inactive), the growth inhibition [6, 14] was 99% (active) and 7% (inactive) and the growth inhibition ([6]; at 50.0 µM) was 99.3% (active) and 99% (active).
